Results taken from ChEMBL document CHEMBL3988442, “University of Dundee, Small-Polar-MMV Screening Library” (2021).
About 13,000 (27%) of roughly 48,000 compounds showed an effect of 50% or more. This is one part of the list.

Each compound was assayed on Wolbachia pipientis (assay: Anti-Wolbachia Cell-Based Screen). Settings: 5 µM.
Type: functional
Set-up: scale not given: in the data most compounds retested in dose-response had high values

| SMILES | Percent Effect [%] |
| --- | --- |
| Cc1ccccc1-n1cc(CNc2ncnc3c2CCNCC3)cn1 | 113.8 |
| CCC(CNC(=O)c1ccc(=O)[nH]n1)N1CCc2ccccc2C1 (stereo not given) | -13.41 |
| CC(Nc1ncnc2c1CCNC2)c1ccc(C(C)(C)C)cc1 (stereo not given) | 30.56 |
| CCCS(=O)(=O)N1CC[C@@H]2[C@@H]1CC(=O)N2Cc1csc(C)n1 | 71.41 |
| COc1nc2c(cc1C(=O)N1CCCOC(Cn3cccn3)C1)CCC2 (stereo not given) | 0.1052 |
| N#Cc1csc(CN(CC(=O)N2CCCC2)CC2CCCO2)c1 (stereo not given) | 4.573 |
| Cc1cnn(C2CN(CC(=O)N(C)Cc3cccs3)C2)c1 | -27.07 |
| Cn1c(=O)c2c(n3ncnc13)NC(=O)CC2c1ccc(F)cc1 (stereo not given) | 107.2 |
| COC1CCN(c2cc(C(C)C)nc3ccnn23)C1 (stereo not given) | -6.556 |
| COc1cc(CNc2ccccc2Cl)ccc1OCC(=O)O | 86.61 |
| Cc1cc(CN2CCC(CNC(=O)C3(c4ccccc4)CC3)C2)[nH]n1 (stereo not given) | -1.817 |
| CCOCCN1CCN(CCC(=O)N2CCCCC2)CC1C (stereo not given) | -8.269 |
| CN(C)C1CCC2(CCN(Cc3nccn3C)CC2)c2ccccc21.O=C(O)C(F)(F)F.O=C(O)C(F)(F)F (stereo not given) | 100.5 |
| CCc1nnc2n1CCN(CC(O)CN1CCC(C)CC1)C2 (stereo not given) | -4.838 |
| CCOC(=O)c1c(NC(=O)C2CCN(C(C)=O)CC2)sc(C)c1CC | 114.1 |
| CCOC(=O)NCCC(=O)NCc1ccnc(Oc2ccc(F)cc2)c1 | 11.47 |
| Cc1cc(CN2CCOC(CN(C)C)C2)no1 (stereo not given) | -11.72 |
| O=C(c1ccc(O)c(Cl)c1)N(Cc1ccncc1)C1CC1 | 5.687 |
| CCCN1CC2(CCN(C)CC2)CC1C(=O)NCCn1ccc(C)n1 (stereo not given) | 5.137 |
| Cc1cnn(CC(=O)Nc2cc(-n3nnnc3C3CC3)ccc2F)c1 | -3.572 |
| Cc1cnn(CCC(=O)N2C[C@H]3CC[C@@H]2CN(CC(=O)N(C)C)C3)c1 | -5.732 |
| CSc1cc2c(cc1NC(=O)NCC(C)(C)C(N)=O)OCCO2 | -12.99 |

| SMILES | Percent Effect [%] |
| --- | --- |
| CCN(CC)C1(Cc2cc(-c3ccccn3)on2)COC1 | -7.749 |
| COCC1CN(C(=O)c2ccnnc2)Cc2ncnn2C1 (stereo not given) | 0.09306 |
| Cc1ccc(CN(C)CC(=O)NC2(C)CCS(=O)(=O)C2)cc1 (stereo not given) | 2.715 |
| CCS(=O)(=O)N1CCc2onc(COc3ccccn3)c2C1.O=C(O)C(F)(F)F | -3.121 |
| COc1ccccc1C1CNC(=O)c2nc(-c3ncc[nH]3)[nH]c2C1 (stereo not given) | -17.95 |
| NCC(=O)N1CCC2(CC1)CN(C(=O)Cc1ccc(Cl)cc1)CCO2 | 111 |
| CCC(=O)N1CCC1c1cc(NC2CCCC2)nc(C)n1 (stereo not given) | 124.3 |
| Fc1cnc(N2CCC3(CC2)CN(Cc2ccccn2)CCO3)nc1.O=C(O)C(F)(F)F.O=C(O)C(F)(F)F | 3.828 |
| O=C(O)C(F)(F)F.O=C(c1ccnnc1)N1CCN2C[C@H](Oc3cccc(F)c3)C[C@H]2C1 | -26.48 |
| CN1CCN(Cc2cnc3n2CCN(C(=O)c2ccccn2)C3)CC1 | -0.6061 |
| O=C(N1CCOCC1)[C@@]12CCO[C@@H]1CCN(CC1CCCCC1)C2.O=C(O)C(F)(F)F | 16.73 |
| CN(C)S(=O)(=O)c1ccc(CN2CCCC2c2ccsc2)o1 (stereo not given) | 153.1 |
| CSCC(C)N(C)C(=O)CN1CCN(c2ccccn2)CC1 (stereo not given) | -3.468 |
| N#Cc1cccc(N2CCCC3(CCC(=O)N(C4CCCC4)C3)C2)n1 (stereo not given) | 106.1 |
| CCCn1nc(-c2nc(COc3ccccc3)no2)ccc1=O | -3.247 |
| CCc1nc(C)sc1CN1CC[C@@](O)(C2CC2)[C@H](C)C1 | 90.8 |
| COc1cc(C)c(CNC(C)c2csc(C)n2)cc1OC (stereo not given) | -9.97 |
| Cc1nn(C)c(N(C)C)c1CNCC(O)c1ccccc1 (stereo not given) | -19.87 |
| CC(=O)NCCC(=O)NCC1(c2c(F)cccc2F)CCCC1 | 8.916 |
| CC(Oc1ccc(F)cc1)C(=O)N(CC(N)=O)C1CCCC1 (stereo not given) | -8.353 |
| COc1ccc(C(=O)NCc2cc(N3CCOCC3)ncn2)o1 | -2.324 |
| Cc1nsc(NC(=O)N2CCCCC2CCCO)n1 (stereo not given) | 3.459 |

| SMILES | Percent Effect [%] |
| --- | --- |
| c1cc(CNc2ncc(-c3cnccn3)c([C@@H]3CCCO3)n2)ccn1 | 102 |
| COCC(=O)N1CCC(c2cc(C(F)(F)F)n3ccnc3n2)CC1 | -3.76 |
| CCOCC1CN(C(=O)c2ccoc2C)Cc2cnn(C)c21 (stereo not given) | 98.5 |
| CC(C)Cn1cc(NC(=O)NCC2CCN(c3ccccc3)C2)cn1 (stereo not given) | -4.161 |
| CCOc1ccc(C(=O)N2C[C@H]3CC[C@@H]2CN(C)C3)cc1OCC | -32.38 |
| O=C(O)C(F)(F)F.O=C(O)C(F)(F)F.OCCN1CC2(CCN(CC3CC3)CC2)c2ccccc21 | -29.18 |
| Cc1nnc(N2CC[C@@H](OCC3CC3)[C@@H](Cc3ccccc3)C2)s1.O=C(O)C(F)(F)F | 4.615 |
| CCCn1ccnc1CN1C[C@@H](NC(C)=O)[C@H](c2ccc(OC)cc2)C1 | -11.71 |
| CC(C)=CCN1CCN(Cc2nccn2C)[C@H]2CS(=O)(=O)C[C@H]21 | 99.3 |
| CCc1ncc(C(=O)N2CCN(Cc3ncccc3C)CC2)cn1 | 86.86 |
| COc1ccc(Br)cc1CCC(=O)N1CCSCC1 | -8.265 |
| Cc1cccc2c1OCCC2NCc1c(C)nn(C)c1N(C)C (stereo not given) | -23.23 |
| Cc1nc(NCCc2ccc(Cl)cc2)cc(C(=O)N2CCOCC2)n1 | 8.895 |
| C=C1C(C)(C)[C@H]2CC[C@]1(C(=O)N1CCC(n3cc(CCO)nn3)CC1)C2 | 95.18 |
| Cc1cnc(N2CCCn3c(nnc3CN(C)C(C)C)C2)nc1.O=C(O)C(F)(F)F | 99.73 |
| Cc1cc(C(=O)NCCN2CCN(S(C)(=O)=O)CC2)no1.Cl | 11.14 |
| CCC1CN(C(=O)COc2ccc(NC(C)=O)cc2)CCO1 (stereo not given) | -18.64 |
| CC(=O)N1N=C(c2ccccc2)OC1C(=O)NCCc1ccc(O)cc1 (stereo not given) | 114.8 |
| COc1ccccc1C1(C(=O)NCCN2CCOCC2)CCOCC1 | 3.862 |
| CC(=O)NCc1nn(C)c2c1CN(Cc1ccsc1)C2.O=C(O)C(F)(F)F | -1.224 |
| O=C(O)C(F)(F)F.O=C([C@H]1COC[C@H]2CN(C3CCCC3)C[C@H]21)N1CCCCO1 | -5.445 |
